Compounds with a hit are over-represented: about 3.9% of the library has one in this group of screens.
Rtt109 Vps75: inhibitors of C. albicans Rtt109/Vps75 HAT, primary screen, biochemical, ThioGlo CoA-SH fluorescence, plate reader. Histone acetyltransferase RTT109 (Candida albicans (strain SC5314 / ATCC MYA-2876)), …. purified Rtt109/Vps75, 4 h. inhibition, % at 34.9 µM. hit rate 0.16% among 330,000;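 active = inhibition of at least 50% in every replicate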
Target sequence (Q5AAJ8 whole entry, looked up): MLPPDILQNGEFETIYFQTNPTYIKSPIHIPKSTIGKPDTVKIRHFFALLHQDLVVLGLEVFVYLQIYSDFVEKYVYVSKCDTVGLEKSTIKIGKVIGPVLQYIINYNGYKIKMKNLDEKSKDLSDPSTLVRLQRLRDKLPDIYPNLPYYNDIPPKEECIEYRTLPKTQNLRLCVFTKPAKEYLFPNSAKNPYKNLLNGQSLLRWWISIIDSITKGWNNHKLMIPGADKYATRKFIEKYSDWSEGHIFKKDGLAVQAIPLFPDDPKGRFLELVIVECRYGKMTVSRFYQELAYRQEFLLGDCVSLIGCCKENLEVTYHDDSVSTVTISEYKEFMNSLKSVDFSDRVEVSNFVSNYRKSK
WT yeast gro inh: growth inhibition of WT strain, primary screen, mitochondrial fusion inhibitor project, WT and mutant strains, chemical genetic. mitochondrial fusion phenotypic screen. inhibition, % at 10 µM. hit rate 2.1% among 190,000. AID 1362, 2008; in the data active = inhibition above about 58%; tested in S. cerevisiae
SKKanGAS inh: S. pyogenes SKKanGAS growth inhibitors in kanamycin, primary screen, streptokinase expression inhibitor project, SKKanGAS strain, BacTiter-Glo luminescence | AID 1662, 2009 | hit rate 1.3% among 300,000 | 6 h | inhibition, % at 7.5 µM;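 active = mean replicate score, as percent of positive control median, at least 50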;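 note: strain carries kanamycin resistance gene driven by streptokinase promoter and grows in 40 µg/ml kanamycin; loss of luminescence reflects streptokinase promoter inhibition or plain growth inhibition; 0% = median of DMSO wells and 100% = positive control at its reference dose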
PHOSPHO1 block: PubChem AID 1565. recombinant PHOSPHO1, absorbance phosphatase assay. inhibition, % at 13.3 µM. hit rate 1.1% among 290,000. Phosphoethanolamine/phosphocholine phosphatase (Homo sapiens), Q8TCT1; in the data active = inhibition above about 60%
Platelet DG rel: inhibitors of platelet dense granule secretion, primary screen, cell-based, MLPCN, human platelets; human platelet-rich plasma, SFLLRN dense granule ATP release, luminescence; inhibition, %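 (compounds screened at 7.5 µM in platelet-rich plasma)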; hit rate 0.22% among 300,000; AID 1663, 2009;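 active = mean replicate score, as percent of positive control, at or above 50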
TPT1 inh: Candida albicans TPT1 enzyme inhibitors, primary screen, biochemical, fluorescence polarization; inhibition, % at 5 µM; recombinant caTPT1, FP RNA substrate dephosphorylation; hit rate 0.81% among 300,000;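 active = inhibition above the mean of all tested compounds plus 3 SD, set per screening campaign, cut at about 24% in these data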;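 note: plate controls were DMSO alone for no effect and ferristatin control at 100 nM for full effect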
* marks the source's active call; other numbers are inactive results; . = not tested or not shown.

SMILES	Rtt109 Vps75	WT yeast gro inh	SKKanGAS inh	PHOSPHO1 block	Platelet DG rel	TPT1 inh
Cc1ccc(-c2nc(S(=O)(=O)c3ccc(C)cc3)c(SCC(N)=O)o2)cc1	-2.3	.	0.8	8.7	-9.0	1.2
COC(=O)c1ccccc1N=C(SC)N(C)C	-7.1	-10.2	-7.8	93.7*	-2.6	-3.1
Cc1cccc2cc(COC(=O)c3ccccc3)c(=O)[nH]c12	2.2	22.4	-6.3	-7.5	-39.9	-4.2
CCc1cc(-c2nc(N)ncc2-c2ccc(Br)cc2)c(O)cc1OC	1.8	.	63.5*	-9.9	-6.6	-5.0
CC(C)c1cccc(-c2ccc3c(c2)S(=O)(=O)c2cccc(C(=O)NC4CCCC4)c2C3=O)c1	12.0	.	.	.	.	.
O=C(NC(=S)NNC(=O)c1cccs1)c1ccccc1	-1.6	.	86.4*	-117.2	-6.4	0.5
OC(CNCc1ccc(Cl)cc1)(c1ccccc1)c1ccc(F)cc1 (stereo not drawn)	-4.8	71.3*	-10.3	12.3	-2.1	-5.5
O=C(Nc1ccc2c(c1)N(S(=O)(=O)c1cccs1)CCC2)c1c(F)cccc1Cl	2.9	.	51.2*	.	15.0	-1.1
CCOC(=O)N1CCN(C(=O)c2ccc(NS(=O)(=O)c3ccc4[nH]c(=O)[nH]c4c3)cc2)CC1	3.4	.	10.1	.	-1.9	-3.0
CCCn1cc(S(=O)(=O)CC(=O)NC2CCCCC2)c2ccccc21	50.9*	3.5	5.3	4.9	4.9	-5.4
CCn1cc(C(=O)O)c(=O)c2cc(F)c(N3CCN(S(=O)(=O)c4ccc(NC(C)=O)cc4)CC3)cc21	-1.7	-2.3	53.3*	-6.2	2.3	-0.1
O=C(CN1CCCC(O)C1)N1c2ccccc2Sc2ccc(C(F)(F)F)cc21 (stereo not drawn)	-0.6	-3.2	3.2	25.5	10.7	-0.4
Cc1cc(C)c(-n2nnnc2SCC(=O)c2cccs2)c(C)c1	60.2*	.	5.4	26.6	-5.1	-0.5
Cc1cccc(N2CCN(C(=O)COc3ccc4c(c3)CCC4)CC2)c1C	-9.7	73.1*	12.1	-26.4	15.2	-0.1
CC(C)NC(=O)c1ccc(N(Cc2ccccc2)S(C)(=O)=O)cc1	10.9	.	-4.4	34.0	-3.2	.
CC(=O)/C=C/c1ccccc1O	-0.9	11.2	-12.3	16.1	-6.0	0.0
Cc1cccc(N(CC(O)CON=C2c3ccccc3-c3ccccc32)S(C)(=O)=O)c1 (stereo not drawn)	4.3	62.9*	3.8	15.0	-4.3	0.3
COc1ccc(OC)c(-c2cc(C(F)(F)F)c3c(n2)sc2c(O)cc(=O)[nH]c23)c1	-1.4	-4.4	81.5*	8.4	3.2	5.0
Cc1nc(N2CCN(C)CC2)c2c(C)c(C(=O)Nc3ccc(F)cc3)sc2n1	-5.3	.	26.6	8.5	6.4	-2.3
CC(=O)NC1C(c2nc3ccccc3s2)=C(c2ccccc2)C(=O)N1c1ccc(C)cc1 (stereo not drawn)	-7.6	68.0*	17.3	7.4	-0.4	-2.4
COc1cc(CNC(C)C)ccc1OCC(=O)Nc1cccc2ccccc12	1.1	.	-7.1	60.6*	11.8	-1.6
O=Cc1cn(CC(O)Cn2cc(C=O)c3ccccc32)c2ccccc12	2.4	.	0.5	-1.4	4.1	-4.0
CN(c1cccc(Cl)c1)S(=O)(=O)c1cccc(C(=O)NN2CCOCC2)c1	-7.8	.	.	.	.	.
O=C(CCCN1C(=O)/C(=C/c2ccc(F)cc2)SC1=S)NC1CCS(=O)(=O)C1 (stereo not drawn)	0.4	.	0.4	-9.1	-4.3	1.4
CCc1nc(SCc2nc3ccccc3[nH]2)c2oc3ccccc3c2n1	-25.5	74.1*	11.4	40.6	-0.1	-0.7
CN(CC(=O)O/N=C(\N)c1ccc([N+](=O)[O-])cc1)S(=O)(=O)c1ccccc1	8.7	11.9	6.3	-1.2	-0.6	-0.6
CC(=O)Nc1ccc(Nc2cc(C(C)C)nc3c(-c4ccccc4)c(C)nn23)cc1	8.9	.	87.7*	20.3	-0.2	1.1
